An excerpt weighted towards active compounds, which were near 7.9% of everything screened.
HT1080 IDH1KD tx: HT-1080 IDH1 knockdown cell toxicity (counter line); HT-1080 IDH1 knockdown viability, ATP luminescence, 48 h; Potency, µM (highest dose often 46.1 µM), for inactives: top-dose activity, negative = toxicity, actives largely listed as cytotoxic; 360,000 compounds, 2% hits; AID 686971;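 also: 0% = DMSO wells and -100% = cell-free medium wells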
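After a 2 h attachment period, IDH1KD HT-1080 cells took pin-transferred compound for 48 h at 37 °C; ATP-based luminescence after 10 min room-temperature reagent incubation reported viability.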
KB-3-1 cytotox: KB-3-1 parental cell cytotoxicity | KB-3-1 viability, CellTiter-Glo ATP luminescence, 72 h | 400,000 compounds, 1.4% hits | Potency, µM (top dose mostly 46.1 µM), most hits filed as cytotoxic; also: % is scaled to controls: 0 for no effect and ±100 for the full control effect; nearly all actives have a fitted effect of over 60% in size
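Viability of parental KB-3-1 cells, measured by CellTiter-Glo luminescence, followed a 72 h incubation at 37 °C with pinned compounds in phenol-red-free DMEM containing 10% FBS.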
MCF10A rereplic: induces DNA re-replication in MCF 10a normal breast cells | MCF 10A DNA re-replication, Hoechst nuclear intensity, 48 h | Potency, µM (highest dose often 46.1 µM), for the others: at the highest dose activity, positive = re-replication, actives largely listed as activators | 350,000 compounds, 2.9% hits | AID 624296; also: % of control where 0% means no effect; nearly all actives have a fitted effect of over 50% in size
KB-V1 MDR tox: kills drug-selected multidrug resistant KB-V1 cells. 400,000 compounds, 3.4% hits. AID 1347076. KB-V1 MDR cells viability, CellTiter-Glo, 72 h. Potency, µM (series often up to 46.1 µM), most hits filed as cytotoxic; also: % is scaled to controls: 0 for no effect and ±100 for the full control effect; nearly all actives have a fitted effect of over 60% in size
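Following 72 h at 37 degrees C with compound, KB-V1 cell viability was read by CellTiter-Glo luminescence, medium being phenol-red-free DMEM plus 10% FBS; concentration-response parameters came from normalized, curve-fitted qHTS data.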
SW480 rerep: induces DNA re-replication in SW480 colon adenocarcinoma cells | Potency, µM (titrated, usually from 46.1 µM), for the others: top-dose re-replication activation, usual class: activators | AID 624297 | SW480 DNA re-replication, Hoechst DNA content imaging, 48 h | 340,000 compounds, 1.8% hits; also: % of control where 0% means no effect; nearly all actives have a fitted effect of over 55% in size
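Per well, 250 cells were exposed to pinned compound for 48 hr. Nuclear DNA was visualised with Hoechst (40 min, 37 C) and total object intensity recorded by fluorescence scanning.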
HT1080-NT tox: kills 2HG-producing HT-1080-NT fibrosarcoma cells | 360,000 compounds, 1.6% hits | HT-1080-NT fibrosarcoma viability, CellTiter-Glo ATP luminescence, 48 h | AID 686970 | Potency, µM (titrated, usually from 46.1 µM), without a hit: top-dose activity, negative = less viability, hits mostly cytotoxic;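 also: NT is the 2HG producing partner of a matched IDH1 knockdown line; 0% = DMSO-treated cells and -100% = media-only wells without cells; nearly all actives have a fitted effect of over 55% in size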
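Luminescent CellTiter-Glo readout after 48 hours of compound exposure at 37 degrees C defined viability of HT-1080-NT cells. Activity was normalized to DMSO wells and cell-free media wells; concentration-response curves were fitted and assigned curve classes.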
An asterisk follows results filed as active; i = inactive; u = inconclusive; x = not tested or not shown; ! = repeats disagree; [ ] = remark or other dose. Calls follow the shape of the dose curve; as a rule, active = well fitted curve in the direction sought with a large enough effect; inconclusive = small, poorly fitted or top-dose-only effect, or another doubt; inactive = no such curve, though single readings can be large; an effect the other way counts as inactive or inconclusive. Potency is read from the fitted curve at half-maximal effect.

SMILES	HT1080 IDH1KD tx	KB-3-1 cytotox	MCF10A rereplic	KB-V1 MDR tox	SW480 rerep	HT1080-NT tox
COc1cc(NC(=O)C2CCN(c3nc4ccccc4nc3C(F)(F)F)CC2)cc(OC)c1	x	i	x	u	x	x
Cc1ccc(-c2nc(S(=O)(=O)c3ccc(C)cc3)c(SCC(=O)c3ccccc3)o2)cc1	x	i	x	i	x	x
COc1cc2c(cc1OC)CN(C(=O)c1ccc(Cl)c(S(=O)(=O)N3CCCC3)c1)CC2	0.0%	i	u	20.6µM*	-12.0%	-8.2%
CC(=O)c1cc2c(cc1NS(=O)(=O)c1ccccc1Br)OCO2	-11.8%	i	-3.4%	u	-2.0%	6.3%
CCN(c1ccccc1)c1nc2nonc2nc1NCCO	4.3%	i	0.4%	i	-5.6%	4.3%
O=C(NCc1ccccc1)C(c1ccc(-c2ccccc2)cc1)N1CCN(C(=O)C2CCCO2)CC1 (centres undefined)	u	u	x	u	x	-20.8%
COc1cccc(CN(C(=O)c2ccc(C(C)(C)C)cc2)C2CCS(=O)(=O)C2)c1 (centres undefined)	x	i	x	i	x	x
Cc1ccc(NC(=O)Cc2ccc(-n3c(C)nc4cccnc43)cc2)cc1C	x	i	x	i	x	x
O=C(NCCc1ccccc1)c1nccc2ccccc12	17.0%	i	0.4%	i	-1.7%	17.1%
CCOC(=O)Cc1c(C)nc2c(-c3ccc(Cl)cc3)c(C(F)(F)F)nn2c1C	x	i	x	i	x	x
CC1(C)C(=O)N(c2ccccc2)C1c1ccccc1O (centres undefined)	u	u	7.31µM*	i	u	u
Cc1cccc(NC(=O)c2cccc(Cn3cc(Br)c([N+](=O)[O-])n3)c2)c1C	-10.9%	u	-4.3%	11.6µM*	-2.1%	-27.1%
COc1ccc(NC(=S)N2CCC3CC2c2c(Cl)cccc23)c(OC)c1 (centres undefined)	-3.7%	u	x	i	x	-7.3%
CCc1ccc(NC(=O)CN(c2ccc(C)cc2)S(=O)(=O)c2cccs2)cc1	x	i	x	i	x	x
COc1ccc(OC)c2sc(N3CCc4ccccc4C3)nc12	-23.2%	i	7.4%	u	-0.8%	-2.7%
O=[N+]([O-])c1cc(-n2cnnn2)ccc1N1CCC(Cc2ccccc2)CC1	-14.5%	i	23.8%	23.1µM*	u	-3.3%
O=C(O)c1ccccc1C(=O)c1ccc2oc(=O)[nH]c2c1	18.9%	i	4.6%	i	-6.6%	15.8%
COc1ccc(NS(=O)(=O)c2cc(NC(=O)c3cc(F)c(F)cc3Cl)ccc2N2CCOCC2)cc1	-24.8%	i	-4.7%	i	u	-15.4%
Cc1cc(C)cc(NC(=O)c2sc3nc4n(c(=O)c3c2C)N=C(c2ccc(F)cc2)CS4)c1	x	i	x	i	x	x
Cc1ccccc1-c1nnc(SC(C)C(=O)NC2CCCC2)o1 (centres undefined)	9.4%	i	1.4%	20.6µM*	-3.0%	2.2%
C=C1C(=O)O[C@@H]2[C@H]3O[C@]3(C)CC/C=C(\C)CC[C@@H]12	18.4µM*	i	4.11µM*	i	-13.4%	9.2µM*
CCCCS(=O)(=O)/C=C\C=C/S(=O)(=O)CCCC	u	7.31µM*	u	i	u	6.51µM*
CCOC(=O)Nc1ccc2c(c1)N(C(=O)CCN(C)C)c1ccccc1S2	6.2%	i	u	u	13.2%	5.7%
O=C(Nc1nc(-c2cccnc2)cs1)c1cccc([N+](=O)[O-])c1	0.7%	i	-4.4%	i	-5.5%	8.0%
Cc1ccc(OC2CCN(C(=O)[C@H]3O[C@@H](n4ccc(=O)[nH]c4=O)[C@H](O)[C@@H]3O)CC2)cc1	14.9%	i	x	i	x	17.5%
SMILES	HT1080 IDH1KD tx	KB-3-1 cytotox	MCF10A rereplic	KB-V1 MDR tox	SW480 rerep	HT1080-NT tox
CN(C)CCCNC(=O)C[C@H]1C[C@H](C(=O)N2CCCCC2)[C@@]2(C)c3[nH]c4cc(-c5ccco5)ccc4c3CCN2C1=O	-19.0%	i	u	i	2.06µM*	u
CN(C)CCNC(=O)c1cc2sc3ccccc3c2s1	23.1µM*	i	-1.8%[9.22 µM]	i	0.4%	20.6µM*
CC1(C(=O)Nc2ccc3c(c2)OCCO3)CCC(=O)N1CCOc1ccccc1 (centres undefined)	22.4%	i	x	i	x	18.0%
Cc1ccc(NC(=O)NC(=O)COC(=O)c2ccc(O)cc2O)c(C)c1	3.1%	i	x	i	x	2.5%
Cn1nccc1C(=O)c1ccc(Cl)cc1	11.1%	i	-15.0%	i	-14.0%	0.6%
Cc1ccc(C(=O)Nc2ccc(C(=O)N/N=C/c3c[nH]c4ccccc34)cc2)cc1	u	i	u	i	16.6%	-24.0%
O=C(N/N=C1\CC(c2ccccc2)Oc2ccccc21)c1ccc(O)cc1 (centres undefined)	-9.4%	i	u	i	5.1%	-14.1%
CN1CCC(C)(C(=O)Nc2cccc(Oc3ccccc3)c2)C1 (centres undefined)	-0.6%	i	x	i	x	-10.0%
N#C/C(C(=O)NCc1ccco1)=C1/SC=C(c2ccccc2)N1c1ccccc1	-22.2%	i	u	i	29.1µM*	-14.4%
CCc1cccc(CC)c1NC(=S)NCCc1c(C)[nH]c2ccc(C)cc12	-10.6%	6.51µM*	u	5.8µM*	14.6µM*	1.5%
Cc1cc(Br)cc(C)c1NC(=O)c1sc2ncn(Cc3cccc(F)c3)c(=O)c2c1C	x	i	x	i	x	x
CNS(=O)(=O)c1cn(CC(=O)N2CCN(c3ccccc3OC)CC2)cc1S(=O)(=O)NC	x	i	x	i	x	x
O=C(CN1CCN(Cc2ccccc2)CC1)Nc1ccc([N+](=O)[O-])cc1C(=O)Nc1ccccc1F	20.6µM*	i	28.3%	u	-2.5%	16.4µM*
COc1cc(/C=N/Nc2ccccc2)ccc1O	20.6µM*	i	u	i	23.9%	u
CCOc1ccccc1/C=N/Nc1cc(C)nc2ccc(C)cc12	-0.8%	i	u	i	-4.4%	2.4%
OC1(c2ccccc2)CCN(Cc2ccccc2)C2CCCCC21 (centres undefined)	-11.1%	i	11.5%	23.1µM*	-35.4%	-12.6%
Cc1ccc(S(=O)(=O)Oc2ccccc2-c2ccccc2)cc1	16.4µM*	u	11.6µM*	u	11.6µM*	u
N#Cc1c(N)nc2c(c1-c1ccc(F)cc1)CCC2	10.8%	i	13µM*	i	u	15.8%
O=C(Nc1nc2c(s1)CCCC2)c1cccs1	u	u	15.8%	u	-4.7%	u

Assay outcomes from PubChem.
